The results in this text go back to PubChem BioAssay.

This assay deals with Calmodulin-1 (Homo sapiens) (UniProt P0DP23). The assay is described as follows: small molecules binding calmodulin-1 with EGTA – biochemical, small-molecule microarray, Cy5-labelled CALM1, profiling panel (AID 1111).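 Note: labelled calmodulin applied in Tris saline Tween buffer holding calcium plus EGTA and DTT.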 To be noted: Cy5-CALM1 binding fluorescence, higher = more signal.
For `CC(C)(C)N1CC=CC23O[C@@H]4/C=C\CCCOC(=O)C4[C@H]2C(=O)N(CCCO)[C@@H]3C1=O` (stereo partly drawn), the composite z-score was -0.71.

`Cc1ccc(S[C@]2(C(=O)NCCCN(C)C)CC(=O)N(C3Cc4ccccc4C3)[C@@H]2c2ccc(CO)cc2I)cc1`: the composite z-score turned out to be 0.0811.

In the case of `CCOc1cc(C(O)C2C=CC3C(=O)N(c4ccccc4)C(=O)C3N2Nc2ccccc2F)ccc1O` (stereo not drawn), the composite z-score is 0.182.

As to `Cc1ccc(F)cc1S(=O)(=O)N[C@H]1CCN(Cc2ccc(OC(C)C)cc2)C1`, the composite z-score was -0.781.

`COC(=O)C(CC#Cc1ccc2c(c1)[C@]1(C(=O)N2)[C@H](c2ccc(OCCO)cc2)N2[C@H](c3ccccc3)[C@H](c3ccccc3)OC(=O)[C@H]2[C@@H]1C(=O)N1CCCCCCC1)C(=O)OC` displayed a composite z-score of 2.73.

The molecule `[N-]=[N+]=Nc1ccccc1C[C@]1(C(=O)N2CCOCC2)N=C(c2ccc(OCCCO)cc2)O[C@H]1c1ccccc1N=[N+]=[N-]` gave a composite z-score of 1.5.

Molecule `O=C(NC1CC1)[C@@H]1c2ccccc2C(=O)N(Cc2ccc(OC(F)(F)F)cc2)[C@H]1c1ccc(CO)cc1` had a composite z-score of 0.168.

Regarding `CN(C)CCCC[C@@H]1NC(=O)[C@H]2C[C@@H](C(=O)O)[C@@H](c3ccc(O)cc3)N2C1=O`, the composite z-score is 2.44.

`CO[C@H]1O[C@H](CO)[C@@H](OC(=O)Nc2ccccc2)[C@H](OC(=O)Nc2ccccc2)[C@H]1OC(=O)Nc1ccccc1` gave a composite z-score of 1.34.

`[N-]=[N+]=NCc1ccccc1[C@@H]1OC(c2ccc(OCCCO)cc2)=N[C@]1(Cc1ccccc1N=[N+]=[N-])C(=O)O`: the composite z-score was found to be 1.4.

`CC(C)=CCCC(C)=CC(O)C1C=CC2C(=O)NC(=O)C2N1Nc1ccc(Cl)cc1Cl` (stereo not drawn) came in with a composite z-score of 1.69.

`CC(C)C(=C=CC[C@H](O)c1ccccc1OCCO)C[C@H](O)c1cc(Cl)cc(Cl)c1O` came in with a composite z-score of 0.195.

As to `COc1ccc(C(=O)Nc2ccc3c(c2)[C@@]2(O[C@H](CCO)[C@@H]([Si](C)(C)c4ccc(OC)cc4)[C@@H]2C)C(=O)N3Cc2ccccc2)cc1`, the composite z-score was 0.397.

With `CC(C)(C)OC(=O)CC[C@@]1(C(=O)NCCN2CCOCC2)N=C(c2ccc(OCCCO)cc2)O[C@@H]1c1ccccc1CN=[N+]=[N-]`, the composite z-score came to 1.98.

As to `CC(C)C(CO)N1C(=O)[C@@H]2C3C(=O)OCCC/C=C\[C@H]3OC23C=CCN(Cc2ccccc2)C(=O)[C@@H]13` (stereo partly drawn), the composite z-score is -0.969.

For the molecule `COC(=O)C(CC#Cc1ccc2c(c1)[C@]1(C(=O)N2)[C@H](C(=O)N2CCc3cc(OC)c(OC)cc3C2)[C@H]2C(=O)O[C@H](c3ccccc3)[C@H](c3ccccc3)N2[C@@H]1c1ccccc1OCCO)C(=O)OC`, the composite z-score turned out to be 1.02.

Take `CC(C)=CCCC=C(C)C(O)C1C=CC2C(=O)N(c3ccccc3)C(=O)C2N1Nc1ccc(C#N)cc1` (stereo not drawn): the composite z-score stood at 1.46.

The molecule `C=CCC(OC(C)=O)[C@@H]1[C@@H](N(Cc2cccc3ccccc23)C(=O)Cc2ccc(OC)cc2)c2cc(OCCCO)ccc2N1C(=O)Cc1ccc2ccccc2c1` (stereo partly drawn) returned a composite z-score of 0.0895.

Consider `CN1C(=O)C2C=CC(C(O)c3ccc(-c4ccccc4)s3)N(NC(=O)OC(C)(C)C)C2C1=O` (stereo not drawn), for which the composite z-score was 2.28.

As to `COC(=O)[C@@]1(Cc2ccccc2)N=C(c2ccc(OCCCO)cc2)O[C@H]1c1ccccc1CN=[N+]=[N-]`, the composite z-score was -0.0422.

Molecule `COc1ccc([Si](C)(C)[C@H]2[C@H](CC(=O)N3Cc4ccccc4C[C@H]3CO)O[C@@]3(C(=O)N(C)c4ccccc43)[C@@H]2C)cc1` gave a composite z-score of 0.125.

As to `C=CCC(OC(C)=O)[C@@H]1[C@@H](N(Cc2cc3ccccc3o2)C(=O)c2cccc3ccccc23)c2cc(OCCCO)ccc2N1C(=O)c1ccc2ccccc2n1` (stereo partly drawn), the composite z-score is -0.153.

Consider `CCOC(=O)C[C@H]1[C@H](OC(=O)c2ccccc2-c2ccccc2)[C@@H](NC(=O)C2CCCCC2)c2cc(OCCCO)ccc2N1C(=O)c1ccc2ccccc2n1`, for which the composite z-score was 0.236.

Consider `O=C1C2C=CC(C(O)C3CCCCC3)N(n3cnnc3)C2C(=O)N1Cc1ccccc1` (stereo not drawn), for which the composite z-score came to 0.879.

With `C=CCOC(=O)[C@@H]1[C@H]2C(=O)O[C@H](c3ccccc3)[C@H](c3ccccc3)N2[C@H](c2ccc(OCCOC(=O)[C@H]3C[C@H]4C(=O)N[C@@H](CCCCN(C)C)C(=O)N4[C@H]3c3ccc(O)cc3)cc2)[C@@]12C(=O)Nc1ccc(I)cc12`, the composite z-score is -0.842.

As to `O=C1C[C@]2(c3ccc([N+](=O)[O-])cc3)C(=O)N(C3CC3)c3cc(CO)ccc3[C@H]2N1C1CCCCC1`, the composite z-score was -0.301.

`CN(C)CCCNC(=O)[C@@]1(Cc2ccccc2I)c2ccccc2C(=O)N(C2CCCCC2)[C@H]1c1ccc(CO)cc1` yielded a composite z-score of 1.71.

In turn, `C=CCC(OC(C)=O)[C@@H]1[C@@H](N(Cc2cccc3ccccc23)C(=O)c2ccc(-c3ccccc3)cc2)c2cc(OCCCO)ccc2N1C(=O)Cc1ccc2ccccc2c1` (stereo partly drawn) gave a composite z-score of 0.858.
